# Measurements: PubChem BioAssay (NCI)
# The panel holds about 83,000 compounds, 20% with a hit somewhere; the sample as a whole holds those more often.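 Assay: single dose, 48 h. Readout: percent growth (0 = no net growth; negative = cell death). Active: <10.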 Unmarked numbers belong to inactive results. The source made the active and inactive calls.
# What was measured:
# Assay in all cases: NCI-60 one-dose screen, 48 h (100 = growth as untreated, 0 = no growth, -100 = all killed)
# Conditions in all cases: 10 µM unless noted
# T-47D breast = system: T-47D breast
# BT-549 breast = system: BT-549 breast
# MDA-MB-435 melanoma = system: MDA-MB-435 melanoma
# SW-620 colon = system: SW-620 colon
# MCF7 breast = system: MCF7 breast
# HCT-116 colon = system: HCT-116 colon
# HCC-2998 colon = system: HCC-2998 colon
# KM12 colon = system: KM12 colon
Compound,growth (T-47D breast),growth (BT-549 breast),growth (MDA-MB-435 melanoma),growth (SW-620 colon),growth (MCF7 breast),growth (HCT-116 colon),growth (HCC-2998 colon),growth (KM12 colon)
c1ccc(-c2nc(Nc3nccnn3)c3ccccc3n2)cc1,83.4%,99.1%,101%,97.9%,75%,100%,106%,97.8%
COc1cc2c(cc1OC)C(CC1(O)CCCCC1)N(S(=O)(=O)c1ccc(C)cc1)CC2 (stereo unspecified),29.7% [100 µM],-1.8% [100 µM] (active),-23.1% [100 µM] (active),15.6% [100 µM],25.7% [100 µM],9.09% [100 µM] (active),39% [100 µM],4.08% [100 µM] (active)
COc1ccc2c(c1)sc1nc(-c3ccc(N(C)C)cc3)cn12,68.7%,99%,104%,104%,84%,91.7%,92%,75.8%
CC(=O)N1N=C(c2ccc(C(F)(F)F)cc2)CC1c1ccc2c(c1)OCO2 (stereo unspecified),86.2%,93.7%,78.2%,88.4%,78.6%,45.5%,94.3%,89.2%
Cc1[nH]c(=O)[nH]c(=O)c1CCSSCCc1c(C)[nH]c(=O)[nH]c1=O,96.6%,105%,103%,108%,87.2%,101%,102%,101%
Nc1ccc2c(c1Br)Cc1ccccc1-2,87.8%,89%,110%,98.1%,51%,98.2%,99.1%,103%
COP(=O)(OC)C(c1ccccc1)(c1ccccc1)c1ccccc1,88.8%,117%,91.2%,98.1%,103%,73.1%,114%,93.7%
CCN(CC)c1ccc(C(=C2C=CC(=[N+](CC)Cc3cccc(S(=O)(=O)O)c3)C=C2)c2ccc(N(CC)Cc3cccc(S(=O)(=O)O)c3)cc2)cc1,8.92% (active),46.6%,41.5%,22.9%,52.1%,3.12% (active),21%,3.78% (active)
CN1C(=O)C(C2=NN(C=O)C(c3ccc(F)cc3)C2)C(=O)N(C)C1=O (stereo unspecified),92.9%,102%,102%,98.8%,93.4%,98.7%,97.5%,99.9%
CCCCCCCCCCCCCCCCCC1=NC(C)(CO)CO1 (stereo unspecified),87.7%,92.9%,103%,108%,121%,105%,98.3%,102%
CCc1ccc(-c2nc(SCC(=O)NC3CCCCC3)n[nH]2)cc1,81.7%,84.6%,59.2%,80.5%,88.8%,74.2%,76.3%,82.2%
CN1CCN(CCCOc2ccc3ncnc(Nc4ccc(OCc5cccc(F)c5)c(Cl)c4)c3c2)CC1,-15.6% (active),72%,-88.4% (active),-78.7% (active),-69.2% (active),-87.9% (active),-80.9% (active),-56% (active)
O=C1/C(=C\c2coc3ccccc3c2=O)c2ccccc2N1c1c(Cl)cccc1Cl,30%,41.1%,14.5%,35%,31.6%,35.6%,53%,27.1%
COc1ccc(C(=O)COc2ccc(/C=C3\Oc4ccc5ccccc5c4C3=O)cc2)cc1,55.8%,45.1%,101%,94.6%,36.3%,85.9%,97.9%,90.9%
C/C=C(/C(=C/C)c1ccc(O)cc1)c1ccc(O)cc1,53.5%,40.7%,-40.2% (active),25.6%,20.6%,27%,61.7%,20.3%
c1ccc(COc2ccc(Nc3ncnc4c3cnn4-c3ccccc3)cc2)cc1,100%,106%,90.1%,98.7%,101%,106%,108%,98.2%

Compound,growth (T-47D breast),growth (BT-549 breast),growth (MDA-MB-435 melanoma),growth (SW-620 colon),growth (MCF7 breast),growth (HCT-116 colon),growth (HCC-2998 colon),growth (KM12 colon)
C[C@H](C(=O)N[C@@H](Cc1ccc(-c2ccccc2)cc1)C(=O)NC1CC(C)(C)N(C)C(C)(C)C1)c1ccc(-c2ccccc2)c(F)c1,-52.7% (active),-82.5% (active),-84.9% (active),-76.8% (active),-79.6% (active),-87.6% (active),-86.8% (active),-78.6% (active)
Cn1ccnc1C(=O)/C=C/c1ccc(C(=O)Nc2nc3ccccc3[nH]2)cc1,49.6%,5.05% (active),18.8%,5.35% (active),19.5%,23.1%,45.4%,14.4%
CN(C)CCCNc1nn2c(=O)c3ccccc3nc2c2ccccc12,92.5%,75.6%,74.7%,57.9%,26.7%,25.2%,70.6%,66.1%
O=C(COc1ccc(/C=C2\Oc3ccc4ccccc4c3C2=O)cc1)c1ccc([N+](=O)[O-])cc1,73.1%,9.91% (active),104%,98.5%,15.6%,74.1%,95.5%,93.5%
Cc1ccc(-c2c3c(N)c4c(nc3nc3c2c(C)nn3-c2ccccc2)CCC4)cc1,103%,90.4%,103%,6.36% (active),14.9%,-72.5% (active),100%,79.8%
Cc1ccc(C2=Nc3c(ccc4c(C)c(C)c(=O)oc34)OC2)cc1,89.8%,94%,104%,108%,115%,95.5%,96.1%,97.8%
O=C(CSc1nnc(-c2cc(-c3ccccc3)nc3ccccc23)o1)c1ccc(Br)cc1,102%,96.9%,104%,107%,111%,101%,113%,107%
FC(F)(F)c1ccc(-c2cnc(-c3nn[nH]n3)nc2NC2CCCCCC2)cc1,46.9% [50 µM],50.8% [50 µM],43.1% [50 µM],41.2% [50 µM],50.4% [50 µM],33.3% [50 µM],60.6% [50 µM],41.5% [50 µM]
CN(C)CCCN=c1cc2c(=O)n(CCCN(C)C)c(=O)c3c(NCCCN(C)C)cc4c(O)n(CCCN(C)C)c(=O)c1c4c3-2,-1.16% (active),37%,-52.8% (active),-14.6% (active),0.771% (active),-29.7% (active),13.8%,3.01% (active)
CC(C)Sc1nc(-c2ccc(Br)cc2)c(C#N)c(N2CCCCC2)n1,94.3%,109%,95.7%,102%,93.1%,100%,121%,95.9%
OC(c1ccccc1)C(NCc1ccccc1)c1ccccc1 (stereo unspecified),91.7%,98.7%,78.9%,92.9%,97.1%,66.1%,105%,102%
O=C1C(=O)/C(=C/c2ccccc2)CCCCCC/C1=C/c1ccccc1,47.6%,16.4%,-41.8% (active),-19.1% (active),6.04% (active),-23.7% (active),-22.3% (active),-23.6% (active)
O=C(CNc1ccc2c(c1)C(=O)c1ccccc1C2=O)Nc1ccc2c(c1)C(=O)c1ccccc1C2=O,-65.5% (active),-80.4% (active),-82.4% (active),-89.9% (active),-71.1% (active),-90.2% (active),-93.3% (active),-91.4% (active)
O=C1C2C(C(=O)N1CC[Se][Se]CCN1C(=O)C3C(C1=O)[C@H]1C=C[C@@H]3C1)[C@H]1C=C[C@@H]2C1 (stereo partly specified),5.4% (active),-40.3% (active),-65.9% (active),8.38% (active),9.03% (active),1.96% (active),28.6%,0.112% (active)
CC(C)C[C@H](NC(=O)/C=C/Cn1ccc2ccccc2c1=O)B(O)O,17.6%,27.9%,-44.3% (active),24.6%,26.5%,16.2%,62.5%,37.8%
C=C1CC[C@@H]2[C@](C)(COC(C)=O)[C@H](OC(C)=O)CC[C@@]2(C)[C@@H]1CC(NCc1ccccc1)C1=CCOC1=O (stereo partly specified),14.2%,28.1%,27.9%,47.3%,29.8%,42.3%,93.7%,39.1%
